PubChem BioAssay (NCATS)
Records with an inconclusive call do not appear. A number with no mark means an inactive call. Calls of active or inactive are those of the source. The call rests on the fitted dose curve; in most records, active means well fitted cell-killing curve with a large enough effect; inconclusive means small, poorly fitted or top-dose-only effect, or effect the other way; inactive means no such curve, though single readings can be large or run the other way.

Assay: Quantitative High-Throughput drug screen in 47 multiple myeloma cell lines against the NCATS MIPE library collection: OCIMY5_PLB cell viability assay (AID 1918988); further: nearly all actives have a fitted effect of over 65% in size
Conditions: OCI-MY5 myeloma viability, ATP luminescence, 48 h; series mostly up to 45.8 µM; viability, % of control: at the top concentration
Excerpt: PI: Beverly A. Mock Ph.D.
Laboratory of Cancer Biology and Genetics,
Center for Cancer Research, National Cancer Institute,
National Institute of Health, Bethesda, Maryland
Drug resistance and disease progression are common in multiple myeloma (MM) patients, underscoring the need for new therapeutic combinations. […] We hypothesized that effective combinations would reduce MYC expression and enhance p16 activity. […] These preclinical data identify potentially useful drug combinations for evaluation in drug-resistant MM and reveal potential mechanisms of combined drug sensitivity.
Described herein is the primary MIPE qHTS used to cherrypick compounds. Validated compounds were then further tested for potential synergistic activiy.
[1] Peat TJ, Gaikwad SM, Dubois W, Gyabaah-Kessie N, Zhang S, Gorjifard S, Phyo Z, Andres M, Hughitt VK, Simpson RM, Miller MA, Girvin AT, Taylor A, Williams D, D'Antonio N, Zhang Y, Rajagopalan A, Flietner E, Wilson K, Zhang X, Shinn P, Klumpp-Thomas C, McKnight C, Itkin Z, Chen L, Kazandijian D, Zhang J, Michalowski AM, Simmons JK, Keats J, Thomas CJ, Mock BA. Drug combinations identified by high-throughput screening promote cell cycle transition and upregulate Smad pathways in myeloma. Cancer Lett. 2023 Aug 1;568:216284. doi: 10.1016/j.canlet.2023.216284. Epub 2023 Jun 24. PMID: 37356470; PMCID: PMC10408729.
SEQUENCE No. (e.g., 1, 2, 3, etc.); […] (e.g., Cells, Incubation, Reagent, etc.); VALUE and DESCRIPTION.
1; Cells; 5 uL; white, solid bottom 1536-well Greiner assay plate.
2; Compounds; 23 nL; Kalypsis pin tool (Wako USA) equipped with a 1536-well pin head to transfer to the assay plates.
3; Incubation; 48 hours; 37C incubation.
4; Reagent;5uL; CellTiter Glo (Promega).
5; Detector; 425V; Luminescence; Viewlux PerkinElmer.
NOTES (numbers refer to Sequence numbers above)
1. The cell-based screening methods employed in this study were like those previously published. Briefly, the corresponding myeloma cell lines were screened in 1,536-well plates with 500 cells, 5-uL per well for inhibition of cell viability (assessed by measuring ATP levels with CellTiterGlo).
2. NCATS MIPE 4.0 library of approved and investigational drugs were added using the Kalypsis pin tool. Wells treated with DMSO only for 100% viability and media only for 0% viability were used as controls.
3. The assay plates were covered and incubated for 48 hours in a 37C, 5% CO2 incubator with controlled humidity.
4. After 48 hours, CellTilter-GloTM luminescent substrate mix (Promega) reagent was added to the assay plate and plates we incubated for 5 min at room temperature.
5. Signal was measured as median relative luminescence units on a ViewLux (PerkinElmer) multiplate reader.
[1] Heske CM, Davis MI, Baumgart JT, Wilson K, Gormally MV, Chen L, Zhang X, Ceribelli M, Duveau DY, Guha R, Ferrer M, Arnaldez FI, Ji J, Tran HL, Zhang Y, Mendoza A, Helman LJ, Thomas CJ. Matrix Screen Identifies Synergistic Combination of PARP Inhibitors and Nicotinamide Phosphoribosyltransferase (NAMPT) Inhibitors in Ewing Sarcoma. Clin Cancer Res. 2017 Dec 1;23(23):7301-7311. doi: 10.1158/1078-0432.CCR-17-1121. Epub 2017 Sep 12. PMID: 28899971; PMCID: PMC6636827.
Potency means the concentration at half of the fitted maximal effect.

With `O=c1[nH]c2ccccc2n1C1CCN(Cc2ccc(-c3[nH]c4cc5ncnc5cc4nc3-c3ccccc3)cc2)CC1` as the molecule, how does the Potency read?
The Potency was 16.6 µM (active).

For `CO[C@H]1CCC(O[C@H]2C[C@H]([C@]3(C)CC[C@]4(C[C@H](O)[C@@H](C)[C@@H]([C@@H](C)C=C(C)C(=O)[C@H](C)C[C@H](C)C(=O)O)O4)O3)O[C@]3(O[C@@H]([C@H]4O[C@@](O)(CO)[C@H](C)C[C@H]4C)C[C@H]3C)[C@H]2C)O[C@H]1C` (stereo not given in full), which Potency is on record?
Its Potency is 0.132 µM (active).

With `CCCCCC[C@H]1C(=O)O[C@H](C)[C@H](NC(=O)c2cccc(NC=O)c2O)C(=O)O[C@@H](C)[C@@H]1OC(=O)CC(C)C` as the molecule, how does the Potency read?
The Potency was 0.0662 µM (active).

With `COc1cc([C@@H]2c3cc4c(cc3[C@@H](O)C3COC(=O)C32)OCO4)cc(OC)c1O` (stereo not given in full) as the molecule, how does the Potency read?
Its Potency is 0.0105 µM (active).

For `COC[C@H]1OC(=O)c2coc3c2[C@@]1(C)C1=C(C3=O)[C@@H]2CC[C@H](O)[C@@]2(C)C[C@@H]1OC(C)=O`, which Potency is on record?
The Potency was 10.5 µM (active).

For `CC(C)(O)C=CC(=O)[C@](C)(O)[C@H]1[C@H](O)C[C@]2(C)[C@@H]3CC=C4[C@@H](C=C(O)C(=O)C4(C)C)[C@]3(C)C(=O)C[C@@]12C`, which Potency is on record?
Its Potency is 0.0469 µM (active).

Which “viability, % of control” value does the source give for `CCc1c(C(=O)C(N)=O)c2c(OCC(=O)O)cccc2n1Cc1ccccc1` here?
The value was 168%.

For `O=C(Nc1ccncc1)C(=O)c1cn(Cc2ccc(Cl)cc2)c2ccccc12`, which Potency is on record?
The Potency was 0.0372 µM (active).

Which Potency does the source give for `CN1CCN(c2ccc([N+](=O)[O-])c3no[n+]([O-])c23)CC1` here?
Its Potency is 16.6 µM (active).

With `CC(N[C@H]1C[C@H]1c1ccccc1)c1ccc2c(c1)OCCO2` (stereo not given in full) as the molecule, how does the Potency read?
Its Potency is 2.96 µM (active).

Which “viability, % of control” value does the source give for `O=C(Oc1ccc([N+](=O)[O-])cc1)N1CCN(Cc2cccc(Oc3ccccc3)c2)CC1` here?
Its value is 126%.

With `COc1ccc2c(c1)CN(C)CC2c1ccc(Cl)c(Cl)c1` (stereo not given) as the molecule, how does the Potency read?
The Potency was 11.8 µM (active).

Which “viability, % of control” value does the source give for `CCCC[N+]1(C)[C@H]2CC(OC(=O)[C@H](CO)c3ccccc3)C[C@H]1[C@H]1O[C@H]12` (stereo not given in full) here?
Its value is 179%.

For `CCOC(=O)Nc1ccc(NCc2ccc(F)cc2)cc1N`, which “viability, % of control” value is on record?
Its value is 134%.

For `O=c1[nH]c2ccc(Cl)cc2c(N[C@@H]2CN3CCC2CC3)c1-c1nc2ccccc2[nH]1`, which Potency is on record?
The Potency was 0.0833 µM (active).

For `O=S(=O)(CC1CS1)c1ccc(Oc2ccccc2)cc1` (stereo not given), which Potency is on record?
Its Potency is 20.9 µM (active).

For `COc1cc2cc(c1Cl)N(C)C(=O)C[C@H](OC(=O)C(C)C)[C@]1(C)O[C@H]1[C@H](C)[C@@H]1C[C@@](O)(NC(=O)O1)[C@H](OC)C=CC=C(C)C2`, which “viability, % of control” value is on record?
Its value is 6.63%.

For `CSCC[C@@H](NC(=O)[C@@H](Cc1ccccc1)NC(=O)CNC(=O)CNC(=O)[C@@H](N)Cc1ccc(O)cc1)C(=O)O`, which “viability, % of control” value is on record?
Its value is 161%.

For `O=C1C=CC[C@@H]2[C@H]3CCCN4CCC[C@@H](CN12)[C@@H]34`, which Potency is on record?
Its Potency is 2.96 µM (active).

Which Potency does the source give for `CCNC(=O)C[C@@H]1N=C(c2ccc(Cl)cc2)c2cc(OC)ccc2-n2c(C)nnc21` here?
The Potency was 0.209 µM (active).

For `CC(C)(C)[C@]1(O)C[C@@H]2OC(=O)C[C@@]23C(=O)O[C@@H]2OC(=O)[C@H](O)C213` (stereo not given in full), which “viability, % of control” value is on record?
The value was 164%.

Which “viability, % of control” value does the source give for `O=C(Oc1ccc([N+](=O)[O-])cc1)N1CCC(C(O)(c2ccc3c(c2)OCO3)c2ccc3c(c2)OCO3)CC1` here?
Its value is 130%.

With `CC=C(C)C(=O)O[C@H]1C(C)=C2[C@@H]3OC(=O)[C@@](C)(O)[C@@]3(O)[C@@H](OC(=O)CCC)C[C@](C)(OC(C)=O)[C@@H]2[C@@H]1OC(=O)CCCCCCC` as the molecule, how does the Potency read?
The Potency was 0.0105 µM (active).

For `CCOC(=O)c1cncn1[C@H](C)c1ccccc1`, which “viability, % of control” value is on record?
The value was 157%.

Which Potency does the source give for `C[C@]12Cc3cn[nH]c3C[C@@H]1CC[C@@H]1[C@H]2CC[C@@]2(C)[C@H]1CC[C@]2(C)O` here?
The Potency was 13.2 µM (active).

Which Potency does the source give for `CN[C@@H]1Cc2cccc3[nH]c(=O)n(c23)C1` here?
Its Potency is 20.9 µM (active).

With `COC1=C[C@@H]2[C@@H]3Cc4ccc(OC)c(O)c4[C@]2(CCN3C)CC1=O` as the molecule, how does the Potency read?
Its Potency is 1.66 µM (active).

Which “viability, % of control” value does the source give for `c1ccc2c(CN3CCNCC3)cccc2c1` here?
The value was 128%.

With `C[C@]12CC[C@H]3[C@@H](CCC4=CC(=O)CC[C@@]43C)[C@H]1CC[C@H]2OC(=O)CCC1CCCC1` as the molecule, how does the Potency read?
The Potency was 20.9 µM (active).

With `CC=C(C)C(=O)N[C@@H](c1ccccc1)[C@@H](O)C(=O)O[C@H]1C[C@@]2(O)[C@@H](OC(=O)c3ccccc3)[C@@H]3[C@]4(OC(C)=O)CO[C@@H]4C[C@H](O)[C@@]3(C)C(=O)[C@H](OC(C)=O)C(=C1C)C2(C)C` as the molecule, how does the “viability, % of control” value read?
The value was 31.6%.

For `Cc1ccccc1-n1c(Cn2ncc3c(N)ncnc32)nc2cccc(C)c2c1=O`, which Potency is on record?
Its Potency is 4.18 µM (active).

With `O=S(=O)(F)Cc1ccccc1` as the molecule, how does the “viability, % of control” value read?
The value was 213%.

For `Cc1c(C(=O)Nc2cccc(C(F)(F)F)c2)cc(-c2ccccc2)n1CCCN1CCOCC1`, which Potency is on record?
Its Potency is 16.6 µM (active).

Which Potency does the source give for `CCN1CCN(C(=O)Cc2ccc(Nc3ncc(F)c(Nc4ccc(C(=O)Nc5ccccc5Cl)cc4)n3)cc2)CC1` here?
Its Potency is 2.64 µM (active).

With `COc1ccc(N(C(=O)Oc2c(C)cccc2C)c2ccnc(Nc3ccc(N4CCN(C)CC4)cc3)n2)c(OC)c1` as the molecule, how does the Potency read?
Its Potency is 1.18 µM (active).

Which “viability, % of control” value does the source give for `COc1cccc2c1[C@]13CCN(CC4CC4)[C@H](C2)[C@]1(OC)CCC(=O)C3` here?
Its value is 172%.

For `Cc1c(C(=O)c2cccc3ccccc23)c2cccc3c2n1[C@H](CN1CCOCC1)CO3`, which Potency is on record?
Its Potency is 23.5 µM (active).

With `CC(C)[C@]12O[C@@H]1[C@@H]1O[C@]13[C@]1(O[C@H]1C[C@@H]1C4=C(CC[C@@]13C)C(=O)OC4)[C@H]2O` as the molecule, how does the “viability, % of control” value read?
Its value is 3.94%.

With `COc1ccc2c(c1)[C@]13CCCCC1C(C2)N(C)CC3` (stereo not given in full) as the molecule, how does the “viability, % of control” value read?
The value was 126%.

Which “viability, % of control” value does the source give for `C[C@]12COC(=O)C[C@@H]1CC[C@@H]1[C@H]2CC[C@@]2(C)[C@H]1CC[C@]2(C)O` here?
Its value is 156%.
